Laboratory results as given in PubChem BioAssay AID1159580 (chemical genetic matrix, 2015).
About 2,000 (36%) of roughly 5,500 compounds were called active. Inconclusive results (about 18%) are left out. No stated cut-off is given here; in the data, active means normalized growth mostly below about 0.91 (no sharp cut-off); inconclusive means no clear call, values can overlap the other calls; inactive means mostly above about 0.92. Some of the results follow.

Assay: chemical genetic growth profiling, strain panel (AID 1159580);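 further: tested at 20 µM; growth read once vehicle control cultures reached saturation at 30 °C; 1 = growth at the plate median or of vehicle wells; lower values mean less growth of the strain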
Settings: growth OD

Measured: normalized growth

CN(C)c1ccc(C(=O)NN)cc1
inactive: S. cerevisiae deletion strains, locus YAL013W, strain DEP1, active compounds read low 1.02 | S. cerevisiae deletion strains, locus YBR229C, strain ROT2, active compounds read low 1.02 | S. cerevisiae deletion strains, locus YDL101C, strain DUN1, active compounds read low 1.02 | S. cerevisiae deletion strains, locus YDL134C, strain PPH21, active compounds read low 1.01 | S. cerevisiae deletion strains, locus YDR150W, strain NUM1, active compounds read low 0.924 | S. cerevisiae deletion strains, locus YEL061C, strain CIN8, active compounds read low 0.99 | S. cerevisiae deletion strains, locus YGR078C, strain PAC10, active compounds read low 1.01 | S. cerevisiae deletion strains, locus YHR030C, strain SLT2, active compounds read low 1.08 | S. cerevisiae deletion strains, locus YHR087W, strain rtc3, active compounds read low 1.03 | S. cerevisiae deletion strains, locus YJL187C, strain SWE1, active compounds read low 1.01 | S. cerevisiae deletion strains, locus YJR043C, strain POL32, active compounds read low 1.02 | S. cerevisiae deletion strains, locus YJR075W, strain HOC1, active compounds read low 1 | S. cerevisiae deletion strains, locus YKL190W, strain CNB1, active compounds read low 1.01 | S. cerevisiae deletion strains, locus YLR039C, strain RIC1, active compounds read low 1.14 | S. cerevisiae deletion strains, locus YLR058C, strain SHM2 (second series), active compounds read low 1.02 | S. cerevisiae deletion strains, locus YLR085C, strain ARP6, active compounds read low 0.96 | S. cerevisiae deletion strains, locus YLR262C, strain YPT6, active compounds read low 1.15 | S. cerevisiae deletion strains, locus YML094W, strain GIM5, active compounds read low 1.01 | S. cerevisiae deletion strains, locus YMR219W, strain ESC1, active compounds read low 1.01 | S. cerevisiae deletion strains, locus YMR263W, strain SAP30, active compounds read low 0.992 | S. cerevisiae deletion strains, locus YNL153C, strain GIM3, active compounds read low 1.02 | S. cerevisiae deletion strains, locus YNL298W, strain CLA4 (second series), active compounds read low 1 | S. cerevisiae deletion strains, locus YNL322C, strain KRE1, active compounds read low 1 | S. cerevisiae deletion strains, locus YNR030W, strain Alg12, active compounds read low 1.01 | S. cerevisiae deletion strains, locus YPL055C, strain LGE1, active compounds read low 0.954 | S. cerevisiae deletion strains, locus YPL241C, strain CIN2, active compounds read low 0.997 | S. cerevisiae deletion strains, locus YPR135W, strain CTF4, active compounds read low 1 | S. cerevisiae strains, strain wild type, active compounds read low 1.02
